Screening results: PubChem BioAssay, several laboratories
TIM10 inh – inhibits growth of TIM10 yeast strain; S. cerevisiae TIM10 strain growth, BacTiter-Glo luminescence, 24 h; inhibition, % at 10 µM; 1.4% of 330,000 active; AID 463195;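 active = inhibition of 40% or more at the single tested concentration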;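 note: wild-type TIM10 isogenic control strain grown at permissive 25 °C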
PfHsp90 set2 – inhibits growth of yeast expressing Plasmodium falciparum Hsp90; 0.32% of 310,000 active; inhibition, % at 9.4 µM; AID 504621; S. cerevisiae expressing PfHsp90, BacTiter-Glo ATP, 48 h; yeast lacking PDR1 and PDR3 efflux regulators;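 active = every replicate shows inhibition above about 80%, whatever the replicate mean, limit read from the data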;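 note: 0% = DMSO neutral controls and 100% = 20 µM radicicol positive controls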
tim23-1 inh – tim23-1 yeast growth inhibition; S. cerevisiae tim23-1 growth, BacTiter-Glo luminescence, 24 h; inhibition, % at 20 µM; 1.3% of 330,000 active; AID 463212;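 active = growth inhibition of the mutant yeast at or above 50%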;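 note: temperature-sensitive mutant grown at 25 °C; plate controls were DMSO-treated mutant yeast for no effect and medium wells lacking yeast for full effect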
Beta2AR agonist – activates human beta-2 adrenergic receptor causing internalization; P07550; Am2.2-beta2AR cells, FAP receptor internalization, flow cytometry; response, % (no concentration beside the values); 0.43% of 340,000 active;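 active = response above a set limit, near 3 SD of response in nonfluorescent compounds, cut at about 42% in these data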
Target sequence (P07550 whole entry, looked up): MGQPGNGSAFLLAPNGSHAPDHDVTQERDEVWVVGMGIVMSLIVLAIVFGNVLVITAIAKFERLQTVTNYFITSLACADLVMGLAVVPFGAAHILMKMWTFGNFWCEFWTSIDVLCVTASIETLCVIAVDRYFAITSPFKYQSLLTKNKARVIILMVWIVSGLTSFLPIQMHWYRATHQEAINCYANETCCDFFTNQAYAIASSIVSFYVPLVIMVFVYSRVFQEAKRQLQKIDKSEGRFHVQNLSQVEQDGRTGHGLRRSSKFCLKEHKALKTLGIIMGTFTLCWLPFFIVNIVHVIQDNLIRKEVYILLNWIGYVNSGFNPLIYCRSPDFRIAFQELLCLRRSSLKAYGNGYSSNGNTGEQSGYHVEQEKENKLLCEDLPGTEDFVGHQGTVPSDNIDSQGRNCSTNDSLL
tim10-1 inh – growth inhibitors of tim10-1 mutant yeast; inhibition, % at 20 µM; S. cerevisiae tim10-1 ts strain growth, BacTiter-Glo, 24 h; 2.2% of 330,000 active;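 active = inhibition of at least 40%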;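 note: mutant grown at 25 °C; 0% = DMSO wells with yeast and 100% = wells holding no yeast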
tim10-1 confirm – confirmation of tim10-1 mutant yeast growth inhibitors | shares compounds with tim10-1 inh | S. cerevisiae tim10-1 ts strain growth, BacTiter-Glo, 24 h | inhibition, % at 20 µM | 56% of 7,400 active | AID 463213;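 active = inhibition of yeast growth at or above a set limit in either of two repeat tests at 20 µM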;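 note: tim10-1 mutant grown at permissive 25 °C to find synthetic lethal compounds; 0% = DMSO yeast wells and 100% = medium wells without yeast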
* marks the source's active call; other numbers are inactive results; · = not tested or not shown. Sampled rows, rich in hits. Any-hit rate of the full collection: about 3.8%.

SMILES	TIM10 inh	PfHsp90 set2	tim23-1 inh	Beta2AR agonist	tim10-1 inh	tim10-1 confirm
CSc1ccccc1OCc1cc(C(=O)N[C@H]2CCCCNC2=O)no1	18	-14	18	-2	28	·
CCc1ccc(C(=O)COC(=O)c2ccccc2OC)cc1	-4	-6	16	-5	0	·
c1ccc(-c2nc(CSc3n[nH]c(-c4cccs4)n3)cs2)cc1	37	5	39	-15	42*	34*
CC1CCC(NC(=O)CCCn2sc3ccccc3c2=O)CC1 (stereo not given)	2	10	39	-2	41*	1
O=C(CN1C(=O)NC2(CCCC2)C1=O)N1CCN(c2ccc(C(F)(F)F)cc2[N+](=O)[O-])CC1	·	-5	·	-8	·	·
Cc1ccccc1-n1nnnc1SCC(=O)NCC1(N2CCOCC2)CCCCC1	11	0	7	6	6	·
Cc1cc2c(cc1C)C(c1cc(Br)ccc1F)CC(=O)N2 (stereo not given)	9	22	25	4	45*	28
COc1ccc(C(=O)O/N=C(\N)c2ccc(OC)c(OC)c2)c(OC)c1	4	-12	30	1	38	·
Cc1ccc(N2C(=O)CC(Sc3cccs3)C2=O)cc1 (stereo not given)	18	9	29	2	45*	49*
C/C(=N\NC(=O)c1cc(-c2cccs2)nc2ccccc12)c1ccccn1	32	1	40	-11	67*	48*
COc1cccc(-c2ccc(NC(=O)C3CCCN(Cc4nccn4C)C3)cc2)c1 (stereo not given)	4	56	-10	12	0	·
CCOC(=O)CC(=O)CSc1nc2c(cc1C#N)CCC2	-12	-20	6	0	-8	·
CN(C)c1nc(OCCNC(=O)COc2ccc(Cl)cc2Cl)nc(N(C)C)n1	14	·	17	6	44*	15
O=C(Nc1cc(Cl)ccc1-n1cncn1)c1cc(F)c(F)c(F)c1F	-8	-12	-14	-4	-142	·
COc1ccc(-c2cc(C(F)(F)F)nc(N3CCN(Cc4ccccc4)CC3)n2)cc1OC	21	1	23	-1	46*	23
Cc1nn2c3ccccc3nc2c2ccccc12	18	-66	31	-21	51*	42*
O=C(O)C1C2OC3C(OC(=O)C31)C2Br (stereo not given)	·	-7	·	-7	·	·
O=C(OCc1nnc(-c2ccccc2)o1)c1ccco1	15	-8	-11	-33	41*	12
S=C(Nc1nc2c(s1)CCCC2)NC1CC1	10	-17	14	-4	41*	4
Cc1[nH]c(C)c(S(=O)(=O)N2CCN(c3ccccc3)CC2)c1C(=O)N1CCCCC1	0	-36	1	7	-17	·
CCOc1ccc2nc(SC3CC(=O)N(c4cccc(OC)c4)C3=O)sc2c1 (stereo not given)	28	6	42	-13	42*	37*
Nc1nonc1-n1nnc(C(=O)c2ccccc2)c1-c1ccccc1	3	5	35	-3	41*	11
CCOc1ccc(NCC(=O)Nc2ccc(Cl)cc2C)cc1	17	·	34	2	45*	20
CC(OC(=O)/C=C/c1ccc2ccccc2n1)C(=O)NCc1ccccc1 (stereo not given)	36	0	32	0	41*	22
Cc1c[n+]([O-])cc(C)c1[N+](=O)[O-]	·	18	·	0	·	·
SMILES	TIM10 inh	PfHsp90 set2	tim23-1 inh	Beta2AR agonist	tim10-1 inh	tim10-1 confirm
CCc1ccc(NC(=O)COc2cccc(-n3cnnn3)c2)cc1	-16	-100	15	-8	23	·
CN1CC(c2ccccc2)C2(SC(=S)N(Cc3ccco3)C2=O)C12C(=O)Nc1ccccc12 (stereo not given)	13	·	19	21	44*	16
Cc1nc2cc(C(F)(F)F)ccc2n1CCNc1nc(-c2ccc(F)cc2)cs1	13	-22	15	0	46*	22
CC[C@@H]1CC=C[C@H]2[C@H]1C(=O)N(Cc1ccccc1)[C@H]2c1ccc(OC)c(Cl)c1	36	-16	38	0	43*	29
[O-][n+]1c(/C=C/c2ccccc2)ccc2ccccc21	23	6	50	24	49*	28
CCCn1c2ccc(C)cc2c2n[nH]c(=S)nc21	17	-10	48	10	46*	-1
Cc1nc2scc(C)n2c(=O)c1S(=O)(=O)N1CCN(c2cccc(C(F)(F)F)c2)CC1	17	7	47	-5	50*	43*
O=C(NN=Cc1ccc(Cl)cc1Cl)C1CC1	·	16	·	-12	·	·
COC(=O)c1ccc(N=Nc2ccccc2)cc1	31	·	15	-1	30	·
CC1=NN(c2ccc(Cl)cc2)C(=O)C1	19	-11	38	12	47*	24
CCCCCCCNC1=CC(=O)CC(c2ccco2)C1 (stereo not given)	-9	-98	30	3	50*	14
Cn1ncc2c(Nc3ccc(Br)cc3)nc(Nc3ccc(Br)cc3)nc21	33	-21	41	4	57*	28*
Cc1cc(C(=O)CCC(=O)NCc2ccccc2F)c(C)s1	-2	-4	15	3	14	·
CC(C)(C)CC(C)(C)c1ccc(OCCOCC[N+](C)(C)Cc2ccccc2)cc1	14	-41	28	12	42*	-9
CCCN(CCC)C(=O)C(c1ccccc1)C1(O)CCCCC1 (stereo not given)	·	-15	·	-12	·	·
COc1ccc(C(=O)Nc2cc3c(cc2N2CCCCC2)n(C)c(=O)n3C)cc1OC	12	-20	48	17	48*	8
Cc1cc(Nc2cccc(Cl)c2)nc(NCc2ccccc2)n1	8	-8	45	-11	45*	24
COc1cccc2c1C(=O)c1c(O)c3c(c(O)c1C2=O)CC(O)(C(=O)CO)CC3OC1CC(N(C)C)C(O)C(C)O1 (stereo not given)	·	106*	·	-131	·	·
C/C(=N\N(C)C)C1=C(O)c2ccccc2C1=O	5	-11	22	-6	8	·
O=C(c1ccc2c3n(nc2c1)-c1ccc(Cl)cc1CO3)N1CCOCC1	-3	-5	-1	-9	14	·
COc1ccc(/C=C/C(=O)c2ccc(O)cc2)cc1CN1CCOCC1	7	-13	23	-1	15	·
CC(C)CN(C(=O)COC(=O)c1ccccc1SCC(=O)N1CCCC1)C1CCS(=O)(=O)C1 (stereo not given)	·	-11	·	0	·	·
CCOC(=O)C1(S(=O)(=O)c2ccccc2)CCN(Cc2ccc(Cl)cc2)CC1	24	23	43	2	48*	20
